# Test results: PubChem BioAssay
# Activity calls are given as the source filed them.
# Assays:
# Albumin (Bos taurus) = Albumin (Bos taurus) (UniProt P02769); test: compounds binding labelled BSA control protein – biochemical, small-molecule microarray, Alexa647 label, 635/667 nm fluorescence, artefact control for SMM control protein annotation, profiling panel (AID 1118); conditions: BSA-A647 binding, fluorescence 635 nm, higher = more signal;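 also: score merges 667 nm emission intensity and signal-to-noise per printed compound spot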
# [1] = probe aXIP binding to arrayed compounds – biochemical, NeuroSMM set, 635/667 nm fluorescence, primary screen (AID 1119); conditions: small-molecule microarray, higher = more signal, called active from +8 up or from −8 down;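 also: probe is the protein aXip251-270 applied at 1 µg/mL to compound-printed slides; binding of probe to printed compounds measured as 667 nm fluorescence plus signal to noise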
# [2] = probe aNOTCH3 binding on compound microarray – biochemical, small-molecule microarray, 635/667 nm fluorescence, primary screen (AID 1120); conditions: higher = more signal;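 also: probe is a biotin-tagged antibody raised against NOTCH3 rather than NOTCH3 protein; score merges spot fluorescence near 667 nm with spot signal to noise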
# [3] = probe aNOTCH2 binding on compound microarray – biochemical, small-molecule microarray, 635/667 nm fluorescence, primary screen (AID 1121); conditions: higher = more signal;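 also: score merges feature fluorescence read at 667 nm with its signal to noise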
# [4] = biological target: Carbonic anhydrase 2 (Homo sapiens) (UniProt P00918); test: compounds binding carbonic anhydrase 2 – biochemical, small-molecule microarray, Alexa647-labelled CAII, profiling panel (AID 1122); conditions: CAII-A647 binding fluorescence, higher = more signal
# [5] = COS7 lysate on small-molecule microarray, probe aHis, 635 nm (AID 1123); conditions: COS7 cell lysate, fluorescence, higher = more signal;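 also: z-score combines 667nm fluorescence intensity with signal-to-noise per printed compound spot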
# [6] = probe aLAP1 signal on lysate-treated microarray – cell lysate, small-molecule microarray, COS7 lysate, primary screen (AID 1124); conditions: probe aLAP1, fluorescence, higher = more signal;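 also: lysate comes from COS7 cells expressing LAP1 and is applied at 0.3 µg/mL; score merges spot fluorescence near 667 nm with signal-to-noise over triplicate slides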
# Sam68 (KHDRBS1) = test: compounds binding KHDRBS1 protein – biochemical, small-molecule microarray, 635 nm fluorescence, primary screen (AID 1125); conditions: higher = more signal;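 also: score merges 667 nm channel intensity with signal to noise over triplicate slides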
# [7] = system: Chordin-like protein 2 (CHRDL2); test: compounds binding chordin-like 2 – biochemical, small-molecule microarray, 635 nm fluorescence, primary screen (AID 1126); conditions: fluorescence 635 nm, higher = more signal;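 also: printed compound slides probed with Chrdl2 protein at 4 µg/mL for 1 h at 4 C; score merges 667 nm emission intensity with signal to noise over three replicate slides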
# [8] = biological target: Concanavalin-A (Canavalia ensiformis) (UniProt P02866); test: compounds binding concanavalin A lectin – biochemical, small-molecule microarray, Alexa647 label, 635 nm, artefact control for SMM control protein annotation, primary screen (AID 1127); conditions: ConA-A647 binding fluorescence, higher = more signal;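 also: z combines 667 nm emission intensity with signal-to-noise across three replicate slides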
# Chain of Concanavalin-A (Canavalia ensiformis) (P02866 whole entry, looked up): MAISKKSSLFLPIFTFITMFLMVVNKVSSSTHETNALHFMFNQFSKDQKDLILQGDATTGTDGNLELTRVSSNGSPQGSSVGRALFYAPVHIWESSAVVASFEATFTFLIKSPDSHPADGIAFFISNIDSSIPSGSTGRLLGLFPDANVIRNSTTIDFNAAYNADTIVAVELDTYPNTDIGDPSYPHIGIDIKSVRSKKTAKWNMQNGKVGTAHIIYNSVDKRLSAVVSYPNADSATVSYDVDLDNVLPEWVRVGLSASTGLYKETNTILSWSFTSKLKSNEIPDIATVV
# Chain of Albumin (Bos taurus) (P02769 whole entry, looked up): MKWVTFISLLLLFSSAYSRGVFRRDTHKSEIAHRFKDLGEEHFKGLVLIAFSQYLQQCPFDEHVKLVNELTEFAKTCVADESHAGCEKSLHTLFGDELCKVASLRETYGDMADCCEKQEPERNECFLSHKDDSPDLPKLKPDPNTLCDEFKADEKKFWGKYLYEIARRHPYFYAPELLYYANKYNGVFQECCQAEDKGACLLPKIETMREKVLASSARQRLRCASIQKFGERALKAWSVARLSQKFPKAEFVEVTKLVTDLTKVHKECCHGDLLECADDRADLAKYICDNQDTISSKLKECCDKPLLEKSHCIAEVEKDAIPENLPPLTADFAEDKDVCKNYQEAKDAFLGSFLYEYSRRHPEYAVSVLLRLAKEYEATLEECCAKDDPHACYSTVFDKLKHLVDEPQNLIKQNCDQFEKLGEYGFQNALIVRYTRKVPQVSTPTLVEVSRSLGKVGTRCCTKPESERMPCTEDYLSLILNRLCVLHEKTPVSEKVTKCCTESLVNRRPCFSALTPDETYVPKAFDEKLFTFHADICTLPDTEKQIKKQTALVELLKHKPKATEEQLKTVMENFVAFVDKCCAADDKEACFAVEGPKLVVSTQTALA
SMILES,composite z-score (Albumin (Bos taurus)),composite Z-score [1],composite z-score [2],composite z-score [3],composite z-score [4],composite z-score [5],composite z-score [6],composite z-score (Sam68 (KHDRBS1)),composite z-score [7],composite z-score [8]
C=C(CCCC)/C(=C/C[C@H](OC(C)=O)c1cccc(OCCO)c1)c1cc(C(=O)OC)ccc1OC,0.387,-0.822 (inactive),-0.21,-0.132,0.355,-0.148,0.147,0.302,-0.149,-0.795
CCOC(=O)C1=CC[C@@H](c2ccccc2Cl)N(S(=O)(=O)c2ccc(C)cc2)[C@H]1c1cccc(OC)c1,0.453,-0.161 (inactive),-0.014,-0.115,0.304,0.878,-0.151,0.371,-0.0126,0.577
[N-]=[N+]=NCc1ccccc1C[C@]1(C(=O)O)COC(c2ccc(OCCCO)cc2)=N1,0.748,-0.496 (inactive),-0.0525,-0.14,0.805,-0.0577,-0.369,-0.91,-2.26,-0.927
NCCCC[C@@H]1NC(=O)[C@H]2C[C@@H](C(=O)NCc3ccc(F)cc3)[C@@H](c3ccc(O)cc3)N2C1=O,-0.135,0.744 (inactive),0.125,-0.0531,0.738,2.18,0.313,1.19,0.521,1.13
COC(=O)[C@@]1(Cc2ccc(OC)cc2)[C@@H]2[C@@H](CC(=O)[C@H]2CC(=O)C(=O)N2CCCC2)CN1C(=O)c1ccccc1,0.979,-0.766 (inactive),1.75,1,0.856,3.45,0.921,1.09,0.251,1.18
CCCC=C(CCC)[C@@H](NC(=O)c1ccco1)c1ccc(C(=O)OC)cc1,0.779,-0.0549 (inactive),0.281,-0.0222,0.669,2.72,0.0767,1.31,-0.618,0.939
CC(C)=CCN(C(=O)C#Cc1ccccc1)[C@H](CO)c1ccccc1,-0.105,-0.0102 (inactive),0.0259,-0.0883,-0.0216,0.506,0.0602,0.798,0.902,0.101
CCOC(=O)C1=CC[C@@H](c2ccccc2)N(S(=O)(=O)C[Si](C)(C)C)[C@H]1c1ccccc1,0.873,-0.17 (inactive),0.138,-0.0079,0.605,1.27,-0.203,1.34,0.302,1.02
COc1ccc(C#Cc2ccc3c(c2)[C@]2(C(=O)N3)[C@H](c3ccc(OCCO)cc3)N3[C@H](c4ccccc4)[C@H](c4ccccc4)OC(=O)[C@H]3[C@@H]2C(=O)O)cc1,-0.0067,-0.221 (inactive),1.18,-0.0907,0.653,3.18,0.811,1.3,0.234,0.761
C=CCC(OC(C)=O)[C@@H]1[C@@H](N(Cc2ccc(-c3ccccc3)cc2)C(=O)c2ccc(-c3ccccc3)cc2)c2cc(OCCCO)ccc2N1C(=O)c1ccc2ccccc2n1 (stereo not given in full),-0.211,-0.314 (inactive),0.195,-0.12,-0.0785,-0.137,0.504,0.504,0.169,-0.309
COC(=O)c1c(CC[C@@H](CO)NC(=O)N[C@@H](Cc2ccccc2)Cn2cc(-c3cncn3C)nn2)oc(C(C)=O)c1C(=O)OC,0.979,0.047 (inactive),0.212,-0.144,0.648,1.95,0.512,1.21,-0.722,1.07
CCC(CC)C(O)C1C=CC2C(=O)N(C)C(=O)C2N1N1CCCCC1 (stereo not given),0.999,-0.175 (inactive),0.499,0.0477,0.755,2.5,0.502,1.31,0.0277,1.13
COC(=O)Cn1c(C(=O)N(C)C)cc2c1C[C@H]1CN(C(=O)c3ccccc3)[C@@](Cc3ccc(OC)cc3)(C(=O)OC)[C@@H]21,0.938,-0.945 (inactive),0.332,-0.037,0.845,3.28,-0.0169,1.08,-0.108,0.812
Cc1c(-c2ccc(-c3ccc(Cl)c(Cl)c3)o2)nc(-c2ccccc2)c2c1CO[Si]2(C(C)C)C(C)C,0.734,-0.0877 (inactive),-0.122,-0.148,0.181,0.356,-0.213,0.295,-0.18,0.248
CCCCC(O)C1C=CC2C(=O)NC(=O)C2N1Nc1ccccn1 (stereo not given),0.082,0.0557 (inactive),-0.155,0.0377,0.885,-0.234,0.386,-1.01,-0.0858,0.344
COC(=O)C(CC#Cc1ccc2c(c1)[C@]1(C(=O)N2)[C@H](c2ccc(O)cc2)N2[C@H](c3ccccc3)[C@H](c3ccccc3)OC(=O)[C@H]2[C@@H]1C(=O)N1CCc2cc(OC)c(OC)cc2C1)C(=O)OC,-0.1,0.33 (inactive),0.0032,-0.125,0.366,1.72,1.05,1.32,0.64,1.12
